High-throughput results as filed in PubChem.
Rows were chosen to be rich in hits. Some 1.7% of all compounds tested hit in one or more screens of this group.
GLP1R inv ag = inverse agonists of human GLP-1 receptor | P43220 | HEK293 GLP-1R CRE-luciferase, luminescence, 24 h; GLP-1R form is constitutively active | Potency, µM (highest dose often 38.3 µM), inactives show at the highest dose activity change, negative = inhibition, usual class: inhibitors | hit rate 1.6% among 410,000; further: on the % scale 0 is the no-effect control and ±100 the full control effect; nearly all actives have a fitted effect of over 55% in size
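Cells are plated, allowed 12 hours at 37 deg C, then treated with compounds for 24 hr before luciferase detection reagent is added and luminescence is read after 12 min at room temperature. The HEK293 line carries constitutively active GLP-1R with a cAMP-responsive reporter.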
PTHR1 agonist = agonists of human PTHR1 parathyroid hormone receptor; HEK293 GP2 PTHR1 cells, GloSensor cAMP luminescence, 1 h; Potency, µM (doses to about 115 µM), for inactives: at the highest dose activation, usual class: activators; AID 743266; hit rate 0.075% among 410,000; Q03431; further: nearly all actives have a fitted effect of over 55% in size
Target sequence (Q03431 whole entry, looked up): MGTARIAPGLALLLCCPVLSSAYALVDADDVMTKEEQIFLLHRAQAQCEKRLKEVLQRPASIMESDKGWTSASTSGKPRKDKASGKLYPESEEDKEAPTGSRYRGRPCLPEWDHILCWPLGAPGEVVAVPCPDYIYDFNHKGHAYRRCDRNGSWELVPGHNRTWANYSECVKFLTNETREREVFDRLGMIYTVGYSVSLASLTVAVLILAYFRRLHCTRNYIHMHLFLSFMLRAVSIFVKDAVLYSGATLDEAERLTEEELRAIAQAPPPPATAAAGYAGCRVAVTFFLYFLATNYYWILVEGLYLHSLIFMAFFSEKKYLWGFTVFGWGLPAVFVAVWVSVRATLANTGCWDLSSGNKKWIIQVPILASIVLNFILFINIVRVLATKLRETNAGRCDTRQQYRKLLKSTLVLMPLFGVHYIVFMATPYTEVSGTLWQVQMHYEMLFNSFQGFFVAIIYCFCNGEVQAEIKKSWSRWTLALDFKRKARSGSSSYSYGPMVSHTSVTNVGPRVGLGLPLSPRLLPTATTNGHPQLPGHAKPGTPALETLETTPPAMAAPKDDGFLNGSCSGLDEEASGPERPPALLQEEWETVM
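HEK-293-derived GP2 cells expressing PTHR1 and a GloSensor cAMP reporter, 3,000/well, plated overnight, given luciferin plus IBMX (each 0.5 mM as added) for 1 h at 37 °C, then compound for 1 h at 37 °C. Luminescence was read after 15 min at room temperature.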
GLP1R cytotox = cytotoxicity counter-screen for GLP-1 receptor inverse agonists; HEK293 cAMP-luciferase reporter cells, luminescence, 24 h; Potency, µM (highest dose often 38.3 µM), for inactives: top-dose activity change, negative = inhibition, actives largely listed as inhibitors; hit rate 0.13% among 410,000; AID 624418;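 further: loss of luciferase light is scored as toxicity; on the % scale 0 is the no-effect control and ±100 the full control effect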
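A 23 nL compound transfer followed 12 hours of cell culture at 37 deg C; exposure then lasted 24 hr. Luciferase assay detection reagent was dispensed and plates read for luminescence after a 12 min room-temperature wait.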
GLP1R ag = activates the human GLP-1 receptor; P43220; HEK293 GLP-1R CRE-luciferase, luminescence, 4-6 h; cells express a hypersensitive GLP-1R form; Potency, µM (highest dose often 45.6 µM), for inactives: at the highest dose activation, hits mostly activators; hit rate 0.007% among 380,000; AID 624172; further: % of control where 0% means no effect
RGS4 inh = human RGS4 inhibition; AID 504845; Transcreener GDP fluorescence polarization, RGS4-accelerated GTP hydrolysis; hit rate 0.039% among 390,000; P49798; Potency, µM (series often up to 114 µM), inactives show at the top dose activity change, negative = inhibition, hits mostly inhibitors; further: on the % scale 0 is the no-effect control and ±100 the full control effect; nearly all actives have a fitted effect of over 75% in size
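MLSMR compounds (23 nl, pin-transferred) preincubated 10 min at room temperature with a 500nM (2x) first reagent, then RGS4 at 900nM (2x) plus Transcreener GDP mix added; fluorescence polarization (620/688 nm) read before and after 90 min at 30 °C.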
* hit, by the source's call; i = inactive; ? = inconclusive; . = no result shown; [ ] = remark or other dose. The call rests on the fitted dose curve; in most records, active means well fitted curve in the direction sought with a large enough effect; inconclusive means small, poorly fitted or top-dose-only effect, or another doubt; inactive means no such curve, though single readings can be large; an effect the other way counts as inactive or inconclusive. Potency means the concentration at half of the fitted maximal effect.

SMILES	GLP1R inv ag	PTHR1 agonist	GLP1R cytotox	GLP1R ag	RGS4 inh
COc1ccc2c(c1)C1=C(CC2)C(c2ccc(C)cc2)NC(=S)N1 (stereo not given)	?	-26.7%	?	12.5%	-43.0%
Cc1nn(-c2ccc(F)cc2)c(Cl)c1C(=O)OC(C)C(=O)N(C)C1CCCCC1 (stereo not given)	5.01µM*	-7.9%	-6.9%	-5.2%	-6.3%
COc1ccc2oc(C(=O)OCC(=O)N3CCCC(C)C3)c(C)c2c1 (stereo not given)	?	i	-2.8%	5.6%	17.3%
Cc1ncsc1CCSc1nc2ccccc2c(=O)n1C	0.0%	-21.0%[57.5 µM]	7.8%	11.2µM*	14.0%
COC(=O)c1ccc(OC)c(CN2CCCN(Cc3ccc(F)cc3)S2(=O)=O)c1	10µM*	-5.5%	2.1%	19.8%	9.1%
CC(C)OC(=O)c1c(NC(=O)COc2cccc(Br)c2)sc2c1CCCC2	9.5%	-20.6%	0.3%	.	-30.8%
C=CCN(C(=O)c1cccc(S(=O)(=O)N2CCN(C)CC2)c1)c1nc(-c2ccccc2)cs1	11.2µM*	-29.1%	-3.1%	3.3%	-11.1%
Cc1ccc(S(=O)(=O)N2CCCCC2)cc1NC(=O)CCCOc1ccccc1	5.62µM*	-8.7%	-6.3%	7.9%	-16.7%
CCOC(=O)c1ccc(NC(=O)C2(c3ccc(OC)cc3)CCCC2)cc1	5.01µM*	-25.1%[57.5 µM]	-15.6%	1.9%	16.0%
Cc1ccccc1NS(=O)(=O)c1cc(C(=O)NCCC2=CCCCC2)ccc1C	11.2µM*	-24.8%[57.5 µM]	?	3.9%	-5.5%
CC12CC(NC(=O)N1c1cccc(C(=O)Nc3ncn[nH]3)c1)c1ccccc1O2 (stereo not given)	0.3%	-17.9%[57.5 µM]	-1.4%	-5.7%	0.5%
CCCCn1c(N)c(N(CCOC)C(=O)COC(=O)COc2cc(C)ccc2Cl)c(=O)[nH]c1=O	11.4%	i	12.0%	-2.4%	-14.0%
O=C(NCC(O)c1ccc([N+](=O)[O-])cc1)C(c1ccccc1)c1ccccc1 (stereo not given)	?	-19.1%	-6.7%	15.1%	14.2%
O=C(NC(=S)N1CCN(c2nc(-c3ccccc3)cs2)CC1)c1cccnc1	8.91µM*	-24.9%	-14.8%	-34.6%	-27.7%
COC(=O)c1c(N)n(-c2ccc(OC)c(OC)c2)c2nc3ccccc3nc12	7.8%	i	-6.0%	5.9%	6.9%
CC(C)(C)c1ccc(C(=O)NCCc2csc(-c3ccc(Cl)cc3)n2)cc1	10µM*	i	-4.0%	.	-18.5%
COc1ccc(CNC(=O)C2CCN(C(=O)c3csc(Nc4ccc(C)cc4)n3)CC2)cc1	7.94µM*	-81.1%	-6.3%	15.4%	-27.1%
COc1ccc(C(C)NC(=O)C2CCN(CCCc3ccccc3)CC2)cc1OC (stereo not given)	-22.6%	-21.1%	-3.8%	-2.5%	.
CC(C(=O)N1CCCC1)N1CCN(S(=O)(=O)c2ccc(OC(F)(F)F)cc2)CC1 (stereo not given)	-14.2%	i	-0.4%	0.3%	-6.5%
O=C(c1ccccc1)N(Cc1ccccc1)Cc1ccccc1	?	-4.9%	3.7%	14.5%	-5.8%
COc1ccc(-c2cn3nc(SCC(=O)Nc4ccccc4F)ccc3n2)cc1	-2.6%	-33.3%	-10.1%	.	-27.3%
Cc1ccc(-c2nc3ccccc3c(=O)n2Cc2ccccc2)cc1	3.55µM*	i	-8.3%	16.5%	-8.1%
CC(C)(C)OC(=O)N(Cc1ccccc1)Cc1ccccc1OCc1ccc(NC(=O)C2CCC2)cc1	2.82µM*	-21.7%	-17.8%	-1.8%	2.4%
C=C(C)COc1ccc(-c2ncnc(C(F)(F)F)c2-c2ccccc2)c(O)c1	2.82µM*	-34.1%	1.3%	12.8%	-16.1%
CCn1cc(CCCC(=O)NCc2ccccc2OC)c2ccccc21	?	i	4.4%	-4.0%	-0.8%
